30 compounds from PubChem BioAssay (NCATS) can be followed below.

Several values for one entry are separate records, joined by “and”; a condition that tells them apart may be missing. Equal values may be shown once. Activity calls are given as the source filed them. A call without a number means that no potency is given here. Unless noted, calls come from the whole dose curve; as a rule, active = well fitted curve in the direction sought with a large enough effect; inconclusive = small, poorly fitted or top-dose-only effect, or another doubt; inactive = no such curve, though single readings can be large; an effect the other way counts as inactive or inconclusive. Numbered stars: 1 amine (or outer) side, 2 acyl side, 3 side chain; on linkers, the order of the positions; unused ones are H or OH. Bridge positions count the residues as written; N and C are the ends. Square brackets hold non-standard residues; d marks the D form. Peptide text beside a SMILES is read from it. I, II: the chains in the order shown. Actinocin(9to1) = Cc1c2oc3c(C)ccc(C(=O)[*:1])c3nc-2c(C(=O)[*:2])c(N)c1=O; NMeV = CN[C@H](C(=O)O)C(C)C; Sar = CNCC(=O)O

Test [1] concerns the target Ubiquitin carboxyl-terminal hydrolase 1 (Homo sapiens) (UniProt O94782). The test can be described thus: Inhibitors of USP1/UAF1: Pilot qHTS (AID 504865). Note: nearly all actives have a fitted effect of over 35% in size. Note: potency is the fitted concentration of half-maximal effect. An outline of the steps:
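1nM USP1/UAF1 + cpd, 15 min RT; start w/ Ub-Rho 150nM final; kinetic FL 480/540 nm, 6 reads q60 s. Buffer 50mM HEPES pH 7.8, 0.5mM EDTA, 1mM TCEP, 0.01% Tween-20, 0.1 mg/ml BSA.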

Test [2] deals with Estrogen receptor (Homo sapiens) (UniProt P03372). The test can be described thus: qHTS assay for small molecule antagonists of estrogen receptor alpha signaling (AID 588513; active = well fitted curve in the direction sought with a large enough effect in the signal ratio, with a control signal flat, not every such curve was filed as active; inconclusive = small, poorly fitted or top-dose-only effect, or effect the other way, or a change in a side signal; inactive = no such curve, though single readings can be large or run the other way; the % refers to the signal ratio; note: potency is the fitted concentration of half-maximal effect). In outline: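 Beta-lactamase reporter, antagonist mode, HEK 293 GripTite cells; 0.5nM E2 stimulus, 18 h, 37 C; CCF4 dye 2 h RT; fluorescence. IC50 and efficacy from Hill fits, normalized to E2 and DMSO.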
Estrogen receptor (Homo sapiens), sequence (P03372 whole entry, looked up): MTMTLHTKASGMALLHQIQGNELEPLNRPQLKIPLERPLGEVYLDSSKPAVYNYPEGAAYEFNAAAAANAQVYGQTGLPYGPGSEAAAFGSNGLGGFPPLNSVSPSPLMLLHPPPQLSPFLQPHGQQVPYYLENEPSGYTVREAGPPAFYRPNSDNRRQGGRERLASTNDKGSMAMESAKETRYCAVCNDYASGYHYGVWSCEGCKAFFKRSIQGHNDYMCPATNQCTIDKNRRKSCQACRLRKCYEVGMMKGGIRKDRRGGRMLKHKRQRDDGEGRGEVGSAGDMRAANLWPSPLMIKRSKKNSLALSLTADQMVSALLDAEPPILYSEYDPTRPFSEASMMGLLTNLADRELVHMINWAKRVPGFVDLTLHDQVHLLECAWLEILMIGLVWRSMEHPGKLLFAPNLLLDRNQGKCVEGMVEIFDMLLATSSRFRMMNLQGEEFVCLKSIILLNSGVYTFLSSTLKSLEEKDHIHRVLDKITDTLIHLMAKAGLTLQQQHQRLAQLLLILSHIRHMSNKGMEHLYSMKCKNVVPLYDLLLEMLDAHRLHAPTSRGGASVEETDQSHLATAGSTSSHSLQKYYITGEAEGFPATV
(In general: In qHTS, concentration-response curves come from the screen itself.)

The target is the same in test [3]. As to the kind of experiment: qHTS assay for small molecule agonists of estrogen receptor alpha signaling (AID 588514; calls by dose curve; note: nearly all actives have a fitted effect of over 70% in size). In outline:
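Fluorescence from CCF4 cleavage reports ER-alpha-driven beta-lactamase expression in HEK 293 cells treated 18 hrs at 37 C. Data normalized to 17-beta-estradiol (20 nM) and DMSO, fitted to Hill equation.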

Test [4] concerns the target Androgen receptor (Homo sapiens) (UniProt P10275). As to the kind of experiment: qHTS assay for small molecule agonists of androgen receptor signaling (AID 588515; active = well fitted curve in the direction sought with a large enough effect in the signal ratio, with a control signal flat; inconclusive = small, poorly fitted or top-dose-only effect, or effect the other way, or a change in a side signal; inactive = no such curve, though single readings can be large or run the other way; the % refers to the signal ratio). As to conditions: AR-UAS-bla HEK293, beta-lactamase ratio, agonist 16 h; stronger effect = higher value. An outline of the steps:
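Stimulation of an AR-responsive β-lactamase reporter in GripTite HEK293 cells was measured after 16 h compound exposure at 37 °C, via CCF4 fluorescence after 2 h RT. EC50 from Hill fits, normalized to R1881 at 30 nM.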

Test [5] has the same target. The test can be described thus: qHTS assay for small molecule antagonists of androgen receptor signaling (AID 588516; active = well fitted curve in the direction sought with a large enough effect in the signal ratio, with a control signal flat, not every such curve was filed as active; inconclusive = small, poorly fitted or top-dose-only effect, or effect the other way, or a change in a side signal; inactive = no such curve, though single readings can be large or run the other way; the % refers to the signal ratio). In outline:
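HEK293 AR-UAS-bla cells, 10% dialyzed FBS medium; cpd titration + R1881 10 nM final, 16 h 37 C; CCF4 2 h RT; FRET ratio; IC50/efficacy via Hill fit.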

Test [6] deals with Bile acid receptor (Homo sapiens) (UniProt Q96RI1). As to the kind of experiment: qHTS assay for small molecule antagonists of farnesoid X receptor signaling (AID 588526; calls by dose curve). In outline:
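Beta-lactamase reporter antagonist mode: HEK293T FXR-UAS-bla cells, titrated compound, CDCA stimulation, 16 h 37 C, CCF4 dye 2 h RT. Data normalized to CDCA 50 uM and DMSO; Hill-fit IC50.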

For test [7], the target named is Glucocorticoid receptor (Homo sapiens) (UniProt P04150). The test can be described thus: qHTS assay for small molecule agonists of glucocorticoid receptor signaling (AID 588532; active = well fitted curve in the direction sought with a large enough effect in the signal ratio, with a control signal flat; inconclusive = small, poorly fitted or top-dose-only effect, or a change in a side signal; inactive = no such curve, though single readings can be large or run the other way; the % refers to the signal ratio). The note with it: HeLa MMTV-bla, beta-lactamase ratio, agonist, 18 h; stronger effect = higher value; percent of dexamethasone control, DMSO zero. An outline of the steps: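 Quantitative HTS using CellSensor MMTV-bla HeLa cells in charcoal/dextran-treated serum; compounds tested up to 92 uM. After 18 h at 37 C, CCF4 dye reported reporter induction.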
Glucocorticoid receptor (Homo sapiens), sequence (P04150 whole entry, looked up): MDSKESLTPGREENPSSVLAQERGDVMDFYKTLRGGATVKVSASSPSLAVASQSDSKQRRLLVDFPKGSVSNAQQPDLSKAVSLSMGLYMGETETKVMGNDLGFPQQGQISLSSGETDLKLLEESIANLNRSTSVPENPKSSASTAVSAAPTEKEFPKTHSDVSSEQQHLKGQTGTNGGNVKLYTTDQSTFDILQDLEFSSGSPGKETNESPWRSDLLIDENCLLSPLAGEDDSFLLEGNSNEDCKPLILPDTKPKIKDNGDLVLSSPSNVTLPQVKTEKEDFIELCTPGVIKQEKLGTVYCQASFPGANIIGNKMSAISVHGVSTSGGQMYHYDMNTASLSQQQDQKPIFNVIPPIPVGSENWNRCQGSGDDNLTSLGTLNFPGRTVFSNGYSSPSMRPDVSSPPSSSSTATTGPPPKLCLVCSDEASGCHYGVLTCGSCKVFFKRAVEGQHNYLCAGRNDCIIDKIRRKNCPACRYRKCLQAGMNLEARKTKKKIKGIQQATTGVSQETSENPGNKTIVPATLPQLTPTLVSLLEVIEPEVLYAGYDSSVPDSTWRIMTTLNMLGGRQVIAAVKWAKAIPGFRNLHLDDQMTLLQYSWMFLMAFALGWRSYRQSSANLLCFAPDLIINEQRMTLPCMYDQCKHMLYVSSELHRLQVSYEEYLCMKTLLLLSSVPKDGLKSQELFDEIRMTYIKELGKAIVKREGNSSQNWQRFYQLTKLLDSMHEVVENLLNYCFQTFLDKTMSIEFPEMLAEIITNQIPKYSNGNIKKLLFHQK

Test [8] is described as follows: Validation screen for small molecules that induce genotoxicity in human embryonic kidney (HEK293T) cells expressing luciferase-tagged ELG1 (AID 493106). In outline: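 In this validation screen, increased ELG1-luciferase signal flags compounds causing genetic stress. HEK293T reporter cells are treated 16 hr (37 °C, 5% CO2), developed with ONE-Glo for 30 min at room temperature, and imaged on a CCD-based reader.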

A short description of test [9]: qHTS for Inhibitors of Cell Surface uPA Generation: Validation Assay (AID 493164).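 Note: RAW 264.7 macrophage cells exposed to compound for 18 h.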 An outline of the steps: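 Compounds are titrated over seven points (2.45 nM–38.3 uM final) onto pre-plated RAW 264.7 cells and incubated for 18 h. Retained intracellular ATP, measured with ATP-Lite, indicates blocked lethal factor entry.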
Test [10] deals with Peptidyl-prolyl cis-trans isomerase NIMA-interacting 1 (Homo sapiens) (UniProt Q13526). As to the kind of experiment: qHTS Validation Assay to Find Inhibitors of Pin1 (AID 504536; active = well fitted inhibition curve with a large enough effect in the polarisation, with a control signal flat, not every such curve was filed as active; inconclusive = small, poorly fitted or top-dose-only effect, or effect the other way; the % refers to the polarisation). In outline:
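Fluorescence polarization competition: compounds (titration) displace HiFluor-488-labeled Pin1-1b peptide from Pin1 (0.3 uM final) in pH 7.5 HEPES buffer with DTT, 10 min at room temperature; %Activity normalized to no-enzyme wells, curves fitted.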

Test [11] addresses phosphoglycerate mutase (Leishmania major) (UniProt Q4Q090). The test can be described thus: qHTS Validation Assay to Find Inhibitors of Phosphoglycerate Mutase (AID 504548). Note: series mostly up to about 58 µM. In outline: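 Lm PGAM 1.25nM final; 100 mM TEA pH 7.6, 5 mM MgCl2, 0.01% Tween-20; 45 min RT; Kinase-GloPlus, 10 min; end-point luminescence. Enzyme-free wells as negative controls.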
Test [12] can be described thus: qHTS for Inhibitors of ATXN expression: Validation (AID 588378). Note: series mostly up to about 57 µM; nearly all actives have a fitted effect of over 75% in size. An outline of the steps:
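Cells: HEK293-ATXN2-FFLuc, phenol-red free DMEM, 2 h attachment. Compound pin-transfer, 24 h, 37 degrees C, 5% CO2. CellTiter-Fluor 30 min, Ex405/Em525; Bright-Glo 5 min, luminescence 2 s exposure.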

For test [13], the target named is DNA dC->dU-editing enzyme APOBEC-3G (Homo sapiens) (UniProt Q9HC16). The test can be described thus: qHTS for inhibitors of Vif-A3G interactions: Validation (AID 588379). An outline of the steps:
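Yellow fluorescence (Ex 488, Em 500-530) of Vif-coexpressing HeLa A3G-eYFP cells, scanned by Acumen cytometer, reports blocked A3G degradation. Cells plated at 700/well overnight at 37 deg C before compound addition, then a further overnight compound incubation at 37 deg C.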

The target in test [14] is Thyrotropin-releasing hormone receptor (Homo sapiens) (UniProt P34981). As to the kind of experiment: qHTS for Small Molecule Agonists and Allosteric Enhancers of Human TRH Receptor: Validation Screen for Agonists (AID 493127;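 active = calcium activation more than 3 SD above the typical response in the agonist read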;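 note: intracellular calcium rise by fluo-8 fluorescence before TRH EC20 addition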). As to conditions: TRH receptor agonist cell assay; at 2 µM; stronger effect = higher value. In outline:
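Kinetic fluorescence assay of agonist-induced calcium release: overnight-plated TRHR cells, room-temperature fluo-8 loading, baseline then compound addition with per-second reads.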

Test [15] can be described thus: Validation screen for small molecules that induce DNA re-replication in SW480 colon adenocarcinoma cells (AID 504364). In outline:
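Hoechst-stained SW480 nuclei, imaged at 405 nm excitation after 48 hr compound exposure, were counted for elevated DNA content as the re-replication signal.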

Test [16] addresses Galactokinase (Homo sapiens) (UniProt P51570). The test can be described thus: qHTS Validation Assay for Inhibitors of Human Galactokinase (GALK) (AID 493189). An outline of the steps: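 Luminescence from leftover ATP (Kinase-Glo Plus, 10 min) served as read-out after a 1 h room-temperature reaction of 5 nM GALK, 100 uM galactose and 35 uM ATP at pH8.0.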
A short description of test [17]: Nrf2 qHTS screen for inhibitors: Validation (AID 493153; active = well fitted inhibition curve with a large enough effect in the main read-out, with a control signal flat, not every such curve was filed as active; inconclusive = small, poorly fitted or top-dose-only effect, or effect the other way, or a change in a side signal; inactive = no such curve, though single readings can be large or run the other way). The note with it: viability change: measured here: cytotoxicity max response. In outline:
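In this counterscreened reporter format, each well gives two signals: CellTiter-Fluor fluorescence for cytotoxicity and ARE-luciferase luminescence for Nrf2 function. A549 ARE_Fluc cells in 5% FBS OPTI-MEM were exposed to compound titrations for 18-24 h.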

DNA dC->dU-editing enzyme APOBEC-3G (Homo sapiens), sequence (Q9HC16 whole entry, looked up): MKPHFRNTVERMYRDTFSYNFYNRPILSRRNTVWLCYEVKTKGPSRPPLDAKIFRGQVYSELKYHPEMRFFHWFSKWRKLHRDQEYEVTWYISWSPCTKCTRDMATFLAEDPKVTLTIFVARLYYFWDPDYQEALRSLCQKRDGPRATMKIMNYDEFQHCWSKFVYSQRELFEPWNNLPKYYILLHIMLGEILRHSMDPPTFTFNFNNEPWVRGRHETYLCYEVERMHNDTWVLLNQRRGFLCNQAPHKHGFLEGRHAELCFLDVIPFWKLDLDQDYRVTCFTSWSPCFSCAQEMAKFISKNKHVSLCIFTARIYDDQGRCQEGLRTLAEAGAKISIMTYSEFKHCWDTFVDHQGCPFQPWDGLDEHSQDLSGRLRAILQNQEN
Ubiquitin carboxyl-terminal hydrolase 1 (Homo sapiens), sequence (O94782 whole entry, looked up): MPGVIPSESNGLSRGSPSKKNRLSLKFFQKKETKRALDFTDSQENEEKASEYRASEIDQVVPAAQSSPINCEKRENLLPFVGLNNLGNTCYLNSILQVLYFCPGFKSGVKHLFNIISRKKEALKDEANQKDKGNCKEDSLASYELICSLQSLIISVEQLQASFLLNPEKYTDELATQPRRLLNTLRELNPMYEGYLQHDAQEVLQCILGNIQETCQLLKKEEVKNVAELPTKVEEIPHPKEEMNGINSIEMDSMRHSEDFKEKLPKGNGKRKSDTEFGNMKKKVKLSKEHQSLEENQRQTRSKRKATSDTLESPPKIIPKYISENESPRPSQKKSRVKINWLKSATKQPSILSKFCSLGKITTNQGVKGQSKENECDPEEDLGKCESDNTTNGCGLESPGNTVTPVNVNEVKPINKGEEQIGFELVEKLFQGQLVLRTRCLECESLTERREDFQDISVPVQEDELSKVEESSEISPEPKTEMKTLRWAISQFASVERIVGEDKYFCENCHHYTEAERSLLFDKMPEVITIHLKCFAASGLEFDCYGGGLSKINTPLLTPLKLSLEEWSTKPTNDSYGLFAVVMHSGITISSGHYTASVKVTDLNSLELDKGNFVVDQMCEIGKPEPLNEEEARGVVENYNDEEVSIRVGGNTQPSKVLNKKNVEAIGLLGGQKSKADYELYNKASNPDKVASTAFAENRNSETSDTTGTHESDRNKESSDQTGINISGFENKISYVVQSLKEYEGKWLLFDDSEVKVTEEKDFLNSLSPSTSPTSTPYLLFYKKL
Androgen receptor (Homo sapiens), sequence (P10275 whole entry, looked up): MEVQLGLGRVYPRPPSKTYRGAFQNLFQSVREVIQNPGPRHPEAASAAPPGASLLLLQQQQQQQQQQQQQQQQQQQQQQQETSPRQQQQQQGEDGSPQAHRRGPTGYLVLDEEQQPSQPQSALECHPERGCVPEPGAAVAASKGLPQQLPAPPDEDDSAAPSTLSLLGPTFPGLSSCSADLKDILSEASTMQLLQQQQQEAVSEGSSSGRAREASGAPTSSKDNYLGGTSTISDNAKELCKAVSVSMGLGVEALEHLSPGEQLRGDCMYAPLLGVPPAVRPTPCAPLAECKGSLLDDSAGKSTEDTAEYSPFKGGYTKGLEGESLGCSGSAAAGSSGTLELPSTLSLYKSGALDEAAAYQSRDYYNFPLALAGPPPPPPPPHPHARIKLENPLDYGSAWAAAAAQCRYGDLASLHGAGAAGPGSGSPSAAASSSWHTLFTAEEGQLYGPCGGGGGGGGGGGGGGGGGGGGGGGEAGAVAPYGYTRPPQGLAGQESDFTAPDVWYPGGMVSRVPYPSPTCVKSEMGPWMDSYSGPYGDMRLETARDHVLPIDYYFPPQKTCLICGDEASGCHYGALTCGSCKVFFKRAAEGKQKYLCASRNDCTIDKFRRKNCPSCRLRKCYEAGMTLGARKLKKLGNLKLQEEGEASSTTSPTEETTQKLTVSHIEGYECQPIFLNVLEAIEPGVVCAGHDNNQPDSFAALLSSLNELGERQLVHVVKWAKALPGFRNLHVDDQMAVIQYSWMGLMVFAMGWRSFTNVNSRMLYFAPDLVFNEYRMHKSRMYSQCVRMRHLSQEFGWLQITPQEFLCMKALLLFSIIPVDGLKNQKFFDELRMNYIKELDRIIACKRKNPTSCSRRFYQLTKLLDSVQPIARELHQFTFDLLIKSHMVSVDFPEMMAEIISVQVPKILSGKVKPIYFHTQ
phosphoglycerate mutase (Leishmania major), sequence (Q4Q090 1-553): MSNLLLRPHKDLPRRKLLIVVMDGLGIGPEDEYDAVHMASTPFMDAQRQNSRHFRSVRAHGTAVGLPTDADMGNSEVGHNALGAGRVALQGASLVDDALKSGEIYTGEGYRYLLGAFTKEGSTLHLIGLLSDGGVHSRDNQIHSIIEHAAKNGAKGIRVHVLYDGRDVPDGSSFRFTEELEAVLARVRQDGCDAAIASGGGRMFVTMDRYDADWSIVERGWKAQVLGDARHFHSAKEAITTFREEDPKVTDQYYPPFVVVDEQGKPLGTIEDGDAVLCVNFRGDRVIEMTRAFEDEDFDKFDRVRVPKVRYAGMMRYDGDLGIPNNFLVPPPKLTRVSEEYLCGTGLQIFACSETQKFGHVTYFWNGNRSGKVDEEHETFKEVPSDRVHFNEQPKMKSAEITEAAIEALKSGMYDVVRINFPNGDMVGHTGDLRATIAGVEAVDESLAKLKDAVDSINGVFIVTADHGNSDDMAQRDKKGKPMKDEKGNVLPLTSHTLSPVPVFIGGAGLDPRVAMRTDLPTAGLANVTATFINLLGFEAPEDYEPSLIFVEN
Galactokinase (Homo sapiens), sequence (P51570 whole entry, looked up): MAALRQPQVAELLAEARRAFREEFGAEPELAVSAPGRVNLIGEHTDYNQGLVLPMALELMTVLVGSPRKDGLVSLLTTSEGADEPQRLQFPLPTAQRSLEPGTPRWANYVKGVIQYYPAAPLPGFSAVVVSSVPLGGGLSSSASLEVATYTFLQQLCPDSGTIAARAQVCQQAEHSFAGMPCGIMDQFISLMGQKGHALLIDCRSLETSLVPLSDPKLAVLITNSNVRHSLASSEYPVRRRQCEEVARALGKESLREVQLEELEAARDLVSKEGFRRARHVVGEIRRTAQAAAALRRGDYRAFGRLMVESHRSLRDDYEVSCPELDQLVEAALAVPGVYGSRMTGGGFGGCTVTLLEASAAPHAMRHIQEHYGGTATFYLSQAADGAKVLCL
Thyrotropin-releasing hormone receptor (Homo sapiens), sequence (P34981 whole entry, looked up): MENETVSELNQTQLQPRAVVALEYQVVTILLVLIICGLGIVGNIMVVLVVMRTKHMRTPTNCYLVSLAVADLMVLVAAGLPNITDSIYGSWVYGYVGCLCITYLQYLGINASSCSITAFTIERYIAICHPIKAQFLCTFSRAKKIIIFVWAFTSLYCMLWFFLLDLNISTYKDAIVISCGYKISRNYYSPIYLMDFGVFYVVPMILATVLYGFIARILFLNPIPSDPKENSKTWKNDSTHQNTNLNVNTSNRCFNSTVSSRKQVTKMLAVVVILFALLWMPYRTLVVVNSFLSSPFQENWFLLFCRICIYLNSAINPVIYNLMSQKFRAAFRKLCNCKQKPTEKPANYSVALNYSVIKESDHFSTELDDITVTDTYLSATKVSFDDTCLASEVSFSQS
Peptidyl-prolyl cis-trans isomerase NIMA-interacting 1 (Homo sapiens), sequence (Q13526 whole entry, looked up): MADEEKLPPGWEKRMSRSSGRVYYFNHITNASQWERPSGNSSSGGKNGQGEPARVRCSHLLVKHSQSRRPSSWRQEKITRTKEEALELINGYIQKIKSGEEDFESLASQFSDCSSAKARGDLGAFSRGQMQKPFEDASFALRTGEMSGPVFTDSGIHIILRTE

For the compound `CCCCCCCCCCCCCCCC[N+](C)(C)CC`, in test [1], the Potency was 17.8 µM (active).
On the same count and under the same terms, to `Oc1cc(O)c2c(c1)O[C@H](c1ccc(O)c(O)c1)[C@H](O)C2` belongs “inactive”.
`Cc1cc(=O)n(-c2ccccc2)n1C`: the Potency result in test [2] and in [6] was “inactive” throughout. Also, the compound was classed as inactive in test [3] and in test [5]. Further, the activation in [4] is -8.07% (inactive).
Consider `Cc1cc(N)c2cc(NC(=O)Nc3ccc4nc(C)cc(N)c4c3)ccc2n1`, for which the Potency in [1] was 10 µM (active).
Regarding `CCCC(=O)Nc1ccc(OCC(O)CNC(C)C)c(C(C)=O)c1` (configuration not stated), the Potency entry in test [1] was “inactive”.
As to `NC(=NCCCCCCN=C(N)/N=C(\N)Nc1ccc(Cl)cc1)/N=C(\N)Nc1ccc(Cl)cc1`, the Potency in [1] was 56.2 µM (active) and 50.1 µM (active). Further, in test [7], the activation was -3.44% (inactive) and 1.22% (inactive).
For `Oc1c(Cl)cc(Cl)cc1Sc1cc(Cl)cc(Cl)c1O`, the Potency is 35.5 µM (active) and 20 µM (active) in [1]; 39.8 µM [inconclusive] (active) in [2]. Further, the compound was called inactive in test [3].
On to `COc1cccc2c1C(=O)c1c(O)c3c(c(O)c1C2=O)C[C@@](O)(C(=O)CO)C[C@@H]3O[C@H]1C[C@H](N)[C@H](O)[C@H](C)O1`, for which, in [2], the Potency was 5.01 µM [inconclusive] (active) and 7.94 µM [inhibitor] (active). Also, in test [3], the outcome was inactive.
For the compound `CC(=O)Oc1ccc(C(c2ccc(OC(C)=O)cc2)c2ccccn2)cc1`, in test [1], the Potency entry is “inactive”.
Consider `COc1cc2c(cc1O)CC[C@@H]1[C@@H]2CC[C@]2(C)[C@@H](O)CC[C@@H]12`, for which the outcome in [8], in test [9], in test [10] and in [11] was inactive. Besides, the Potency result in [1] and in test [12] was “inactive” in each case.
As for `O=C(Nc1ccc(Cl)c(Cl)c1)C1CC1`, the Potency result in test [1] was “inactive”.
Same read-out and setting: the entry for `O=C(N/N=C/c1ccccc1O)c1ccncc1` is “inactive”.
For the compound `COc1cccc2c1C(=O)c1c(O)c3c(c(O)c1C2=O)C[C@@](O)(C(C)=O)C[C@@H]3O[C@H]1C[C@H](N)[C@H](O)[C@H](C)O1`, the Potency in test [1] was 44.7 µM (active) and 39.8 µM (active). Besides, the call in test [13] was inactive.
For `CCC(C(=O)OCCN(CC)CC)c1ccccc1` (configuration not stated), the Potency result in [1] was “inactive”.
Same read-out and setting: the figure for `CCCCC(CC)CN=C(N)NC(N)=NCCCCCCN=C(N)NC(N)=NCC(CC)CCCC` (configuration not stated) is 22.4 µM (active).
With `C=C(CC)C(=O)c1ccc(OCC(=O)O)c(Cl)c1Cl`, the Potency result in test [1] and in [2] was “inactive” throughout. For the same compound, the compound was called inactive in [3]. For the same compound, the activation in [7] was -8.92% (inactive).
With `Nc1ccc(/C=C/c2ccc(N)cc2S(=O)(=O)O)c(S(=O)(=O)O)c1`, the Potency entry in test [1] was “inactive”.
Still for that read-out and setting: the entry for `O=C(CCN1CCC(c2ccccc2)C1)c1ccc2c(c1)OCCO2` (configuration not stated) is “inactive”.
As for `CC(=O)O[C@]1(C(C)=O)CC[C@H]2[C@@H]3C[C@H](C)C4=CC(=O)CC[C@]4(C)[C@H]3CC[C@@]21C`, in test [2], the Potency result is “inactive”. Besides, the compound was classed as inactive in [3].
For the compound `O=C1OC(c2ccc(O)cc2)(c2ccc(O)cc2)c2ccccc21`, the activation in test [4] is -5.75% (inactive).
As to `CC(C)NC[C@@H](O)COc1cccc2ccccc12`, the activation in test [14] is 1.94% (inactive). Moreover, the result in test [15] and in test [13] was inactive. Besides, the Potency entry in test [1] is “inactive”.
Take `CN=C(NC#N)Nc1ccc(C2=NNC(=O)CC2C)cc1` (configuration not stated): the compound was called inactive in test [16], in test [15] and in [13]. The Potency entry in [1] was “inactive”.
As for `CNCC[C@@H](Oc1ccccc1C)c1ccccc1`, the Potency result in test [1] was “inactive”. For the same compound, the compound was classed as inactive in test [13].
`Cc1c2oc3c(C)ccc(C(=O)N[C@@H]4C(=O)N[C@H](C(C)C)C(=O)N5CCC[C@H]5C(=O)N(C)CC(=O)N(C)[C@@H](C(C)C)C(=O)O[C@@H]4C)c3nc-2c(C(=O)N[C@@H]2C(=O)N[C@H](C(C)C)C(=O)N3CCC[C@H]3C(=O)N(C)CC(=O)N(C)[C@@H](C(C)C)C(=O)O[C@@H]2C)c(N)c1=O` (I: T[dV]P[Sar][NMeV] / II: T[dV]P[Sar][NMeV]; ester I:1-I:C, II:1-II:C; linker I:N-II:N via Actinocin(9to1)): the Potency in [2] is 35.5 nM [inconclusive] (active) and 35.5 nM [inhibitor] (active). Besides, the result in [3] was inactive.
With `C/C=C/c1ccc(OC)cc1`, the Potency entry in [1] was “inactive”.
Same read-out and setting: the entry for `COc1ccc(OC)c(C(O)CNC(=O)CN)c1` (configuration not stated) is “inactive”.
With `CC(C)C[C@H]1C(=O)N2CCC[C@H]2[C@]2(O)O[C@](NC(=O)[C@@H]3C=C4c5cccc6[nH]c(Br)c(c56)C[C@H]4N(C)C3)(C(C)C)C(=O)N12`, the call in test [9] and in test [11] was inactive.
Consider `CCN(CC)C(=O)/C(C#N)=C/c1cc(O)c(O)c([N+](=O)[O-])c1`, for which the Potency entry in test [1] is “inactive”.
As to `Nc1nc2ncc(CNc3ccc(C(=O)N[C@@H](CCC(=O)O)C(=O)O)cc3)nc2c(=O)[nH]1`, the Potency result in test [1] is “inactive”. For the same compound, in [13], the result was inactive.
In the case of `Oc1ccc(O)cc1`, the result in [8], in test [17], in test [9], in test [16], in test [15] and in [11] was inactive. Besides, the activation in test [14] is 0.688% (inactive); in test [7] it was -0.636% (inactive). The viability change in test [17] is -9.14%. Moreover, in [1], the Potency entry is “inactive”.
